Test results as given in ChEMBL document CHEMBL1201862, “PubChem BioAssay data set” (2004).
About 5,100 (8.9%) of roughly 57,000 sequences were called active. Rule as the data show it: active = GI50 up to about 1.1 µM and inactive = higher. The list is a sample of the results. Measured potencies and affinities stand elsewhere.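 Briefly, cells in 96-well plates were exposed to five compound concentrations for 48 h, and endpoints were estimated by linear interpolation. GI50 marks 50% less growth.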

Tested on: HCT-116
Assay: NCI tumour cell line growth inhibition, 48 h

Compared with “[Bis(aminomethyl)tetramethylenesilane]dichloropaltinum(II), CHEMBL2146205”, “[Bis(aminomethyl)pentamethylenesilane]dichloropaltinum(II), CHEMBL2146202” is 4.6-fold lower in GI50: 11.5 µM for the first, 2.48 µM for the second.

First: CISPLATIN, CHEMBL11359
Second: mu-(1,7-nanodiamine-N,N')bis-(cis-aminedichloroplatimum (II)), CHEMBL2146215
The GI50 of the first is 10-fold lower: 4.12 µM for the first, 41.3 µM for the second.

Going from “[Bis(aminomethyl)pentamethylenesilane]tetrachloropaltinum(IV), CHEMBL2146204” to “[Bis(aminomethyl)dimethylsilane]tetrachloroplatinum(IV), CHEMBL2146190”, the GI50 rises from 1.13 µM to 8.77 µM (7.8-fold).

“[Bis(aminomethyl)diethylsilane]tetrachloroplatinum(IV), CHEMBL2146203” and “[Bis(aminomethyl)tetramethylenesilane]tetrachloropaltinum(IV), CHEMBL2146189” are within 1.5-fold of each other in GI50: 3.94 µM for the first, 4.18 µM for the second.
